Bioassay records deposited in PubChem by several laboratories.
Sampled rows, rich in hits. Any-hit rate of the full collection: about 3.2%.
bovine MsrA act: bovine methionine sulfoxide reductase A activation; activation, % at 10.6 µM; hit rate 0.3% among 360,000; purified bovine MsrA, absorbance read-out; in the data active means activation above about 7.5%;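 further: 0% = vehicle and 100% = reference activator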
NadD inh: NadD (S. aureus) enzyme inhibition; purified NadD enzyme, colorimetric absorbance read-out; inhibition, % at 20 µM; hit rate 0.78% among 360,000; in the data active means inhibition above about 26%
DAGLB inhibitor: blocks human DAGLB lipase activity. inhibition, % at 5.17 µM. AID 504411. hit rate 0.059% among 340,000. Q8NCG7. HEK293T DAGLB membrane lysate, EnzChek fluorogenic substrate; in the data active means inhibition above about 34%;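 further: 0% = enzyme with vehicle and 100% = wells lacking enzyme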
Target sequence (Q8NCG7 whole entry, looked up): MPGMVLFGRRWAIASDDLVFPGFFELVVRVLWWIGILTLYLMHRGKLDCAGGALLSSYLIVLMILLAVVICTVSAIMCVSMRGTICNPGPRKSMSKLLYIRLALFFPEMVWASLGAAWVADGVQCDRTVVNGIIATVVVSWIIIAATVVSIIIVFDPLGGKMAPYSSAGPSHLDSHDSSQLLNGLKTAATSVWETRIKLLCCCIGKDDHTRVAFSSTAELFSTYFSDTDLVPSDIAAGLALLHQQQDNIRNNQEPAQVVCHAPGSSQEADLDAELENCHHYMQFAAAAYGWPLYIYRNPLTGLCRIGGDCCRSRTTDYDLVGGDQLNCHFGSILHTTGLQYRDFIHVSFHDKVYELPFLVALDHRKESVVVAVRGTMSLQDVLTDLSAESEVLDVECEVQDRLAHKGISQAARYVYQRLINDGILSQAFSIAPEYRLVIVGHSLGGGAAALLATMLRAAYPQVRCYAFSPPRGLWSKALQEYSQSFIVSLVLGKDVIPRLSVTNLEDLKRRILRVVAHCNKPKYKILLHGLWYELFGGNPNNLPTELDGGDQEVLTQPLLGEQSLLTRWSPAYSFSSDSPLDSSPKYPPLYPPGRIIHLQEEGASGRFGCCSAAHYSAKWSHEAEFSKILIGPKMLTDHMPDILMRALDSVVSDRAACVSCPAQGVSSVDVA
rCAG binder: r(CAG) repeat RNA binding; hit rate 1.3% among 370,000; TO-PRO-1 dye displacement fluorescence; inhibition, % at 3 µM;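 active means inhibition above the plate cutoff, the mean of all test compounds on that plate plus 3 SD, cut at about 35% in these data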;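 further: 0% = DMSO alone and 100% = 100 µM mitoxantrone as full dye displacement; higher means more dye released from RNA so lower well fluorescence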
MsrA inhibitor: inhibitors of bovine MsrA; purified bovine MsrA, absorbance read-out; inhibition, % at 15.5 µM; hit rate 0.75% among 360,000; in the data active means inhibition above about 4.5%;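 further: 0% = vehicle wells with enzyme and 100% = reference inhibitor wells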
DSG3 Ab inh: blocks pemphigus antibody binding to human desmoglein-3. P32926. DSG3-coupled beads, scFv-anti-DSG3-GFP binding, flow cytometry; hits give low values. binding (percent of control), % at 10 µM. hit rate 0.48% among 310,000;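 active means binding more than 3 SD below its plate's average and above zero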;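 further: hits lower antibody fragment binding to DSG3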
Starred values were filed as active, the others as inactive; ? = inconclusive; nt = no result shown.

SMILES	bovine MsrA act	NadD inh	DAGLB inhibitor	rCAG binder	MsrA inhibitor	DSG3 Ab inh
CC(=O)Nc1ccc(S(=O)(=O)Nc2cccc(C(=O)NC(C)(C)C)c2)cc1	-2	-3	-2	-1	1	nt
C#Cc1cccc(OC[C@@H](O)CN2CCC(C(O)(c3ccccc3)c3ccccc3)CC2)c1	nt	nt	nt	2	nt	nt
COc1cccc(N=Nc2c(N)[nH]n3c(=O)cc(-c4ccccc4)nc23)c1	-4	42*	6	13	0	nt
O=C(N/N=C/c1cc(Br)cc(Br)c1O)c1cccc(N2CCCC2=O)c1	-6	33*	3	11	3	98
Oc1ccc(/C=N/Nc2cc(N3CCCC3)nc(N3CCCC3)n2)cc1O	1	36*	5	40*	0	112
O=C1NC(=O)C(=CC=Cc2ccccc2)S1	-7	2	5	5	4.6*	102
CC(C)CNS(=O)(=O)/C=C/c1ccc(F)cc1CNC(=O)OC(C)(C)C	nt	nt	nt	-2	nt	nt
C=CCn1c(SCC(=O)NCCCC)nc2scc(-c3ccco3)c2c1=O	-6	38*	3	1	0	?
Cc1cc(C)c2c(c1)NC(C(=O)O)C1CC=CC21 (stereo not drawn)	-6	15	11	58*	1	102
O=[N+]([O-])c1ccc(O)c(P(=O)(c2ccccc2)c2ccccc2)c1	-11	-4	0	5	2	91
CCOc1cc(N2CCOCC2)c(OCC)cc1NC(=O)c1ccc(-n2ccnc2)c([N+](=O)[O-])c1	-1	6	1	-6	0	96
COc1ccc(-c2cc(-c3cccs3)c(C#N)c(SCC(=O)NCc3ccccc3)n2)cc1	-3	7	0	1	1	109
O=C(Nc1nc(-c2ccc(S(=O)(=O)N3CCOCC3)cc2)cs1)c1ccccc1	-11	7	-3	16	0	93
O=S1(=O)C=CCN1Cc1cn(Cc2cccc(Cl)c2)nn1	nt	nt	nt	0	nt	nt
O=C1c2ccc(-c3ccc(F)cc3OCc3ccccc3)cc2S(=O)(=O)c2cccc(C(=O)N3CCN(c4ncc(Br)cn4)CC3)c21	-10	58*	-6	21	0	89*
O=C(NC1CSC/C1=N\O)c1ccccc1 (stereo not drawn)	1	1	1	-1	0	82*
CN1OC[C@@H]2CN(C(=O)C(C)(C)C)[C@H](c3ccc(-c4cc5ccccc5o4)cc3)C[C@@H]21	-2	0	-2	1	0	61*
CCn1c(=S)sc2c(=O)[nH]c(SCC(=O)Nc3cc(OC)ccc3OC)nc21	-4	11	12	76*	2	nt
C#CCOCCOCCOCCNc1nc(N2CCN(C(=O)CCCCCCCCCCNC(=O)Cn3cc(CCCCCN)nn3)CC2)nc(N2CCN(C(=O)CCCCCCCCCCNC(=O)[C@H]([C@@H](C)CC)n3cc(CCCCN=C(N)N)nn3)CC2)n1	-4	43*	-4	nt	nt	152
Nc1nc(=S)c2[nH]c(=S)[nH]c2[nH]1	4	-3	-3	2	1	98
COc1ccc(N(CC(=O)Nc2ccccc2C)S(=O)(=O)c2ccccc2[N+](=O)[O-])c(OC)c1	-5	-1	0	5	0	24*
Cc1ccc2nc(Cl)c(/C=N/NC(=O)CN3CCOCC3)cc2c1	-6	-1	1	-6	2	92
Cc1cc(=O)oc2c3c(ccc12)OC/C3=N/N	-5	24	0	41*	3	97
Cn1c2ccccc2c2cc(/C=N/NC(=O)c3ccc(O)cc3O)ccc21	-3	40*	2	nt	nt	103
COc1ccc(CC(=O)NC2CCCCCC2)c(OC)c1	-1	-5	-1	-2	1	-48*
COc1ccc(C(C)=O)cc1COC(=O)c1cc(C)nc2ccccc12	0	-2	-6	-5	0	61*
COc1ccc(-n2c(SCC(=O)Nc3ccc(S(=O)(=O)Nc4cc(C)nc(C)n4)cc3)nnc2-c2ccco2)cc1	nt	nt	nt	34	nt	nt
C=CCN(C(=O)[C@@H](C)[C@@H](O)c1ccc2ccccc2c1)c1ccccc1	nt	nt	nt	1	nt	nt
Nc1nnc(CC(=O)N/N=C/c2cc([N+](=O)[O-])cc(Br)c2O)s1	-6	13	9	59*	1	97
O=C(OCc1cn([C@H]2CN(CC3CCCCC3)[C@@H](c3ccc(Cl)cc3)C[C@@H]2O)nn1)c1ccccc1	-4	-3	-6	5	1	nt
